Measured potencies and affinities stand elsewhere. A number with no mark means an inactive call. The source made the active and inactive calls. How the calls were made is not given here.
Assay: HEK293 cell viability loss – plate reader, cherry-pick, cytotoxicity control, dose response (AID 651899);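 further: cells exposed to compound for 48 hours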
Conditions: series mostly up to 26 µM

SMILES	outcome	activity change, negative = cytotoxicity
Cc1ccc(Cc2c(C)nc3nc(SCC(=O)NCc4ccco4)nn3c2C)cc1	inactive	
COc1ccc(CCNC(=O)c2cnc3n(c2=O)CCS3)cc1OC	inactive	
COc1ccc(C2c3c(-c4cc(Cl)c(C)cc4O)n[nH]c3C(=O)N2Cc2cccnc2)cc1OC (stereo unspecified)	inactive	
C=CCn1c(SCc2c(C(=O)OC)sc(N)c2C(=O)OC)nnc1-c1ccc(Cl)cc1	inactive	
COc1cccc(NC(=O)CCC2CCN(C(=O)c3ccc(C(C)=O)s3)CC2)c1	inactive	
O=C(Nc1ncc2c(n1)CC(c1cccc(Cl)c1)CC2=O)c1ccco1 (stereo unspecified)	inactive	
CCC(=O)N1CC[C@@H]2[C@H]1c1cc(-c3cccc(F)c3)ccc1N(C)[C@@H]2CO	inactive	
CCc1nn(CC(=O)N2CCN(Cc3ccc4c(c3)OCO4)CC2)c(=O)c2cc3occc3n12	inactive	
COc1cc(-c2n[nH]c(=S)n2Cc2ccccc2)cc(OC)c1OC	inactive	
O=C(CSc1n[nH]c(-c2cccnc2)n1)Nc1ccnc2ccccc12	inactive	
O=C(C[C@@H]1C[C@H]2c3cc(NC(=O)c4cccnc4)ccc3O[C@H]2[C@@H](CO)O1)NCc1cc(F)ccc1F	inactive	
C[C@@H](C(=O)N1CCN(Cc2ccc3c(c2)OCO3)CC1)n1nnc2ccccc2c1=O	inactive	
O=C(Nc1cccnc1)c1ccc(N2CCOCC2)c([N+](=O)[O-])c1	inactive	
COc1ccc(NC(=O)c2ccc(Cl)nc2)cc1S(=O)(=O)N1CCOCC1	inactive	
COc1cc2c(cc1NC(=O)c1cccnc1)CCCC2	inactive	
COc1ccc([N+](=O)[O-])cc1C(=O)NC1CCN(Cc2ccccc2)CC1	inactive	
CC(=O)N1CC[C@@H]2[C@@H](CO)N(C)c3ccc(-c4ccccc4)cc3[C@@H]21	inactive	
O=C(Nc1cccnc1)c1ccc(Cl)c(Cl)c1	inactive	

SMILES	outcome	activity change, negative = cytotoxicity
Cc1cc2c(c(=O)n1Cc1cccnc1)C(c1cccs1)C(C#N)=C(N)O2 (stereo unspecified)	inactive	
CC1(C)CC(=O)C=C(c2ccc3ncccc3c2)C1	inactive	
O=C(c1cccc(F)c1)N1CC[C@@H]2[C@H]1c1cc(-c3cccc(F)c3)ccc1N[C@@H]2CO	inactive	
O=C(CSc1nc2c(c(=O)n1-c1ccc(Cl)cc1)SCC2)N1CCOCC1	inactive	
COC(=O)C[C@@H]1CC[C@@H]2[C@H](COC[C@@H](O)CN2C(=O)Nc2cccc(F)c2)O1	inactive	
COc1ccc(-c2ccc3c(c2)C2CC3CCN2)cc1 (stereo unspecified)	inactive	
CC(CNC(=O)CCCn1ncn2c(cc3occc32)c1=O)c1ccccc1 (stereo unspecified)	inactive	
O=C(CSc1nc2ccccc2c(=O)n1-c1ccccc1)N1CCN(CCO)CC1	inactive	
CN1c2ccc(-c3ccccc3)cc2[C@H]2[C@H](CCN2C(=O)Cc2ccccn2)[C@H]1CO	inactive	
CC(=O)c1c(C)[nH]c(C(=O)Nc2cccnc2)c1C	inactive	
CC(=O)c1ccc(C(=O)N2CCCC(Nc3ccccc3)C2)s1 (stereo unspecified)	inactive	
CCOC(=O)c1ccc(N2C(=O)c3n[nH]c(C)c3C2c2ccc(OC)c(OC)c2)cc1 (stereo unspecified)	inactive	
Cc1cnc(C(=O)NC2CC(C)(C)Cc3c2cnn3-c2cccc(F)c2)cn1 (stereo unspecified)	inactive	
O=C(Nc1ncc2c(n1)CC(c1ccco1)CC2=O)c1ccco1 (stereo unspecified)		20% [at 6 µM]
O=C(C[C@@H]1C[C@@H]2c3cc(NC(=O)c4cccnc4)ccc3O[C@@H]2[C@@H](CO)O1)NCc1cccnc1	inactive	
Nn1c(SCc2nc3ccccc3[nH]2)nnc1-c1cccnc1	inactive	
CC(=O)N1CC[C@@H]2[C@@H](CO)N(C)c3ccc(-c4cccc(F)c4)cc3[C@@H]21	inactive	
Cc1cc(NC(=O)CN(C)S(=O)(=O)c2cnc[nH]2)ccc1Br	inactive	

Reference: PubChem BioAssay AID651899 (Broad Institute, 2012)
